Most compounds without a hit are left out; they make up all but 2.9% or so of the library.
ADAM17 inh = inhibitors of human ADAM17; inhibition, % at 6.95 µM; P78536; recombinant ADAM17, EDANS/DABCYL FRET peptide cleavage; AID 720648; hit rate 0.83% among 370,000;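 active = inhibition above the mean of compounds lying between control limits plus 3 SD, set per campaign, cut at about 8.5% in these data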
PLCg1 inh = PLC-gamma1 (human) inhibition, primary screen; purified PLC-gamma1, fluorogenic substrate, fluorescence; inhibition, % at 12.2 µM; hit rate 0.84% among 370,000
KLK7 zymogen act = activators of human kallikrein-7 zymogen; AID 652039; activation, % at 7 µM; purified proKLK7, EDANS-DABCYL substrate fluorescence; 100% is mature enzyme control, 0% vehicle; hit rate 0.9% among 370,000; P49862;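 active = activation above the mean of all tested compounds plus 3 SD, computed per campaign excluding outliers beyond control limits, cut at about 13% in these data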
ADAM10 inh = inhibits human ADAM10; O14672; recombinant ADAM10, EDANS/DABCYL FRET peptide cleavage, 3 h; inhibition, % at 7 µM; hit rate 0.62% among 370,000;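 active = inhibition above a per-campaign cutoff equal to the mean of compounds falling between control-based bounds plus 3 SD, cut at about 20% in these data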
Target sequence (O14672 214-748 limits assumed): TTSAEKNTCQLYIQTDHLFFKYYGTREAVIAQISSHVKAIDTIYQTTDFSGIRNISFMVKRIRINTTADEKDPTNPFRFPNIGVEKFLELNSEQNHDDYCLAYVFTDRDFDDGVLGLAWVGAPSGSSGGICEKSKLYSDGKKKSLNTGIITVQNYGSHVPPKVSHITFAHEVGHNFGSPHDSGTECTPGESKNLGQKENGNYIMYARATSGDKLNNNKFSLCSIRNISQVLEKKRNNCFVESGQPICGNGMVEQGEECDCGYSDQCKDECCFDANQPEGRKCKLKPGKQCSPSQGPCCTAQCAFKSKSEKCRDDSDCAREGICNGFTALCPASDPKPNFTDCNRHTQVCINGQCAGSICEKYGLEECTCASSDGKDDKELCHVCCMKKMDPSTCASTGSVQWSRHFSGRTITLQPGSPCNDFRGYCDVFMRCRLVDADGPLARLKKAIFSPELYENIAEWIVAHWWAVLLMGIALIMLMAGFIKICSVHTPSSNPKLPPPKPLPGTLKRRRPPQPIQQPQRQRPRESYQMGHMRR
PLC-beta3 inh = inhibitors of human phospholipase C beta3. Q01970. Purified PLC-beta3, fluorogenic substrate, fluorescence. inhibition, % at 12.2 µM. hit rate 0.18% among 370,000; in the data active = inhibition above about 11%
PLCg1 ctr = inhibits human PLC-gamma1 in PLC-beta3 counter-screen | inhibition, % at 12.3 µM | purified PLC-gamma1, fluorogenic substrate, fluorescence | shares compounds with PLCg1 inh | AID 743258 | hit rate 3.1% among 3,300
PLCb3 confirm = confirmation of human PLC-beta3 inhibitors; shares compounds with PLCg1 inh; purified PLC-beta3, fluorogenic substrate fluorescence; inhibition, % at 12.3 µM; hit rate 1% among 3,300; in the data active = inhibition above about 11%
Each line names hits and unclear results; the compound was inactive in the other large screens (follow-up assays come after a bar, where shown). Rule as the data show it, unless noted: active = inhibition above about 9.5%; inactive = the rest.

O=C(Cn1cnc2sc3c(c2c1=O)CCCC3)NCCC(=O)N1CCC2(CC1)OCCO2	PLCg1 inh 9.7 | PLCg1 ctr inactive | PLCb3 confirm inactive
CCOC(=O)CC1c2ccccc2-n2nncc2CN1CC1CCCCC1 (stereo not given)	none
COC(=O)C1=C(c2ccc(OC(F)(F)F)cc2)C[C@@H]2CC[C@H]1N2C(=O)NCc1ccc(F)cc1	none
CC(C)C(=O)N1CCN(CCN=Cc2c(O)n(C)c(=O)n(C)c2=O)CC1	PLCg1 inh 11 | PLCg1 ctr inactive | PLCb3 confirm inactive
COc1ccc(-n2c(/C=C/c3ccc(O)cc3)nc3ccccc3c2=O)cc1	none
Cc1cc(NC(=O)CCl)nn1C	PLCg1 inh 13 | PLCg1 ctr inactive | PLCb3 confirm inactive
COc1ccccc1-n1c(-c2ccoc2)nc2ccccc2c1=O	PLC-beta3 inh 11 | PLCg1 ctr inactive | PLCb3 confirm inactive
COC(=O)C1=C(c2ccc(-c3ccccc3)c(F)c2)C[C@@H]2CC[C@H]1N2C(=O)NCCNC(C)=O	none
CC1C(=O)OC2CCN3CC4OC4(COC(=O)C(C)(O)C1(C)O)C23 (stereo not given)	none
O=C(COc1ccccc1)N1CCN(CC2CC3C=CC2C3)CC1 (stereo not given)	PLCg1 inh 16 | PLCg1 ctr inactive | PLCb3 confirm inactive
CC(=O)C1CCC2C3C(N4CC4)CC4=CC(=O)CCC4(C)C3CCC12C (stereo not given)	none
C[C@@H]1CN([C@@H](C)CO)C(=O)CCCn2cc(nn2)CO[C@H]1CN(C)C(=O)Oc1ccc2ccccc2c1	none
CN(C)CC1CSCCC1(O)c1ccccc1Cl (stereo not given)	PLCg1 inh 9.9 | PLCg1 ctr inactive | PLCb3 confirm inactive
